Data as given in PubChem BioAssay (NCI).
“And” between values parts separate entries of the source, which are not always exact repeats. Identical values can stand only once. About 83,000 compounds went through this panel and 20% of them were active in at least one assay; those are over-represented in the sample as a whole.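 96-well plates, one dose, 48 hours. Percent growth reported; active if below 10.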 The source made the active and inactive calls.

system: HL-60(TB) leukemia; test: NCI-60 one-dose screen, 48 h (100 = growth as untreated, 0 = no growth, -100 = all killed); conditions: 10 µM unless noted

SMILES | growth
Cc1[nH]c(=O)[nH]c(=O)c1Br | 129% (inactive)
Cn1cc(-c2csc(-c3cn(C(=O)OC(C)(C)C)c4ccc(Br)cc34)n2)c2ccnc(Cl)c21 | 115% (inactive)
COc1cccc(-c2cc(-c3cccs3)c(C#N)c(=O)[nH]2)c1 | 102% (inactive)
Cn1c(=O)n(-c2ccc(C(C)(C)C#N)cc2)c2c3cc(-c4cnc5ccccc5c4)ccc3ncc21 | 10.3% (inactive) and -11.9% (active)
COc1cccc2c1C=C1CCCCC3=Cc4c(OC)cccc4OC13O2 | 19.1% (inactive)
O=S(=O)(c1ccc(N/N=C\c2ccccc2)cc1)c1ccc(N/N=C/c2ccccc2)cc1 | 94.8% (inactive)
CN(C)CCCOc1c(Br)cc(/C=C/C(=O)N(C)CCc2cc(Br)c(OCCCN(C)C)c(Br)c2)cc1Br | 81.9% (inactive)
CCN1CCN(Cc2ccc(NC(=O)c3cccc(C#Cc4cccc5[nH]nc(N)c45)c3)cc2C(F)(F)F)CC1 | -54.1% (active)
O=C1CSC(c2ccccc2Cl)N1c1nnc(Cn2nnc3ccccc32)o1 (configuration not stated) | 84.4% (inactive)
COc1cc(-c2nn(C)nc2-c2cc3ccccc3s2)cc(OC)c1OC | -3.84% (active)
O=C(NN1C(=O)CSC1c1ccc(Cl)cc1)c1[nH]c2ccc(F)cc2c1-c1ccccc1 (configuration not stated) | 35.5% (inactive)
O=c1scc(-c2ccc(C(F)(F)F)cc2)s1 | 92.7% (inactive)
O=C(N/N=C/c1ccc(F)cc1)c1[nH]c2ccc(I)cc2c1-c1ccccc1 | 51.2% (inactive)
Cc1ccc(N2C(=O)c3cccc4c(N)c(S(=O)(=O)O)cc(c34)C2=O)cc1 | 88.8% (inactive)
C=C(CN1CCc2c([nH]c3ccccc23)C1)c1ccc(C(=O)Nc2ccon2)cc1 | 99% (inactive)
COc1cnc2c(c1)C(=O)c1c-2n(CCCNC(C)C)c(=O)c2cc(Cl)ccc12 | -69.1% (active)
O=C1/C(=C\c2cn(C(=O)c3ccc(Cl)cc3)c3ccccc23)c2ccccc2N1c1c(Cl)cccc1Cl | 103% (inactive)
Cc1nc2ccccc2c(/C=C/c2ccc(Cl)cc2)c1C(=O)/C=C/c1ccc(Cl)cc1 | -34.6% (active)
O=S(=O)(Nc1ccc(Cl)cc1Cl)c1ccc(-c2cnc(C3CC3)o2)cc1 | -0.119% (active)

SMILES | growth
O=C(/C=C/c1cccc(Cl)c1)OCc1ccc2cc1OCC#C/C=C\C#CCO2 | 81.8% (inactive)
Cc1cc(NCc2cc(Nc3ccnc4cc(Cl)ccc34)ccc2F)nc(N2CCSCC2)n1 | -61.4% (active)
O=C1c2ccccc2-c2c1nc1ccccc1[n+]2[O-] | 101% (inactive)
CC1(C)NCCC[C@]2(C)[C@H]3CC[C@@H]4[C@H]5[C@H](C(=O)/C=C/c6ccccn6)CC[C@]5(CO)CC[C@@]4(C)[C@]3(C)CC[C@@H]12 | -31.8% (active)
COc1ccc(C(=O)/C=C/c2c(C(F)(F)F)nc3ccccn23)cc1OC | 2.72% (active)
S=C(S)NCCc1c[nH]c2ccccc12 | 91.4% (inactive)
Brc1ccc2c(c1)CN(C1CCCCC1)CO2 | 106% (inactive)
NC(=S)N1N=C(c2ccccc2)CC1c1cn(-c2ccccc2)nc1-c1ccc(OCc2ccccc2)cc1 (configuration not stated) | 114% (inactive)
CC1(C)CC(=O)NC1=O | 111% (inactive)
O=C(Nc1ccccc1)Nc1cccc(-n2cc(-c3ccncc3)c(-c3ccc(O)c(Cl)c3)n2)c1 | 37.5% (inactive)
CN(C)CCOc1ccc(-c2nc3ccc(-c4nc5ccc(N6CCN(C)CC6)cc5[nH]4)cc3[nH]2)cc1 | 72.1% (inactive)
CCNCCCn1c2c(c3ccc(F)cc3c1=O)C(=O)c1cc(OC)cnc1-2 | -25.5% (active)
CCOC(=O)c1cc(C(=O)c2ccc(OC)c(OC)c2)n2ccc(-c3ccccn3)cc12 | 110% (inactive)
COc1cc(OC)c2sc(-c3ccc(-n4cncc4-c4ccc(OC)c(OC)c4)cc3)nc2c1 | 58.5% (inactive)
O=C(Nc1cccc(Cn2c(=O)[nH]c3ccc(Oc4ncccn4)cc3c2=O)c1)c1ccc(Cl)cc1 | 64.2% (inactive)
O=C(Nc1ccc(OCc2nnc(-c3ccccc3)o2)c(F)c1)Nc1ccc(Cl)c(Cl)c1 | 58.5% (inactive)
O=C(c1ccc(Cl)cc1Cl)N1CCOCC1 | 105% (inactive)
CC1=CC[C@@H]2C(C)(C)C(=O)CC[C@@]2(C)[C@@H]1COc1ccc2ccc(=O)oc2c1 | 85.9% (inactive)
